# Data from PubChem BioAssay (NCI).
# The panel holds about 83,000 compounds, 20% with a hit somewhere; the sample as a whole holds those more often.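 Treatment: one concentration, 48 hours, 96-well format. Scoring: percent growth, with anything below 10 considered active.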 Activity calls are given as the source filed them.
# Test system: UACC-62 melanoma
# Experiment: NCI-60 one-dose screen, 48 h (100 = growth as untreated, 0 = no growth, -100 = all killed)
# Conditions: 10 µM
# Protocol: Growth inhibition of the UACC-62 human tumor cell line is measured as a screen for anti-cancer activity. Cells are grown in 96 well plates and exposed to the test compound for 48 hours. Compounds are tested at a single concentration, which is 10^-5 M for most compounds. The reported endpoint is percent growth (GI% or GIPRCNT), where numbers from 0 - 100% represent growth inhibition, and numbers from -100% - 0 represent cell death. For example, a value of 40 represents 60% growth inhibition. A value of 0 means no net growth occurred over the course of the experiment. A value of -40 indicates 40% of cells at the beginning of the experiment died by the end of the experiment. A value of -100 means all cells are dead at the end of the experiment.
# NCI-60 Human Tumor Cell Lines Screen was performed using the standard one-dose NCI protocol, which is described in more detail at https://dtp.cancer.gov/discovery_development/nci-60/default.htm.
# Compounds with GIPRCNT values below 10 were considered active. Activity score was based on GIPRCNT using the following formula: […]
# Score is 0 for GIPRCNT values of 100 or above, 50 for GIPRCNT values of 0, and 100 for GIPRCNT values of -100.
row,Compound,growth
1,CCc1ccc(-c2nnc(COc3ccc(-c4nc5ccc(C)cc5[nH]4)cc3OC)o2)cc1,79.6% (inactive)
2,COc1ccc(S(=O)(=O)Nc2ccc(OCc3nnc(-c4ccc(Cl)cc4)o3)c(F)c2)cc1,42.4% (inactive)
3,COc1cc(-c2cc(-c3ccc(C)cc3)nc3nc(N)[nH]c(=O)c23)ccc1Oc1ccnc2cc(Cl)ccc12,86.9% (inactive)
4,COC(=O)CCCCCCCCC(C)c1ccc(C(C)=O)cc1 (stereo not given),116% (inactive)
5,CS(=O)(=O)Nc1ccc(OCc2nnc(-c3ccc(Cl)cc3)o2)c(F)c1,83.7% (inactive)
6,CCCCCCCCCCN=C(c1ccc(N(C)C)cc1)c1ccc(N(C)C)cc1,31.7% (inactive)
7,COc1cccc(C(=O)NNc2nc(N3CCOCC3)nc(N3CCN(C(c4ccccc4)c4ccccc4)CC3)n2)c1,65.8% (inactive)
8,O=c1oc2cc(OS(=O)(=O)C3CC3)ccc2c2c1CCCCCC2,71.3% (inactive)
9,CCOC(=O)C(=O)Cc1cccnn1,99.7% (inactive)
10,CC[C@@]1(C(N)=O)CC2C=CC1C2 (stereo not given in full),107% (inactive)
11,COc1cc(/C=C/C(=O)c2cc(-c3ccccc3)ccc2O)cc(OC)c1OC,58.8% (inactive)
12,O=c1ccc2nc(-c3ccccc3)nn(-c3ccccc3)c-2c1,30.1% (inactive)
13,CCOC(=O)C(CCC1=NC(C)(C)CC(C)O1)C(=O)OCC (stereo not given),93.3% (inactive)
14,CCCn1c(=O)c2c(nc(-c3cccc(OCCCCl)c3)n2C)n(CCC)c1=O,78.9% (inactive)
15,O=C(COc1ccc(-c2nc3ccccc3[nH]2)cc1)N=Nc1c(O)[nH]c2ccccc12,96.2% (inactive)
16,COc1ccc(-c2ccc(-c3ccc(C(=N)N)c(F)c3)s2)cc1,-88.9% (active)
17,CC(C)C[C@H](NC(=O)Cn1ccc(Nc2ccccc2)cc1=O)B(O)O,25% (inactive)
18,CC1(C)CCc2cc(-c3ccn(S(=O)(=O)c4ccc(Cl)cc4)n3)ccc2O1,75% (inactive)
19,O=C(C=P(c1ccccc1)(c1ccccc1)c1ccccc1)c1ccc(Br)cc1,67.5% (inactive)
20,O=C(N/N=C/c1ccccc1O)c1ccccc1,13.8% (inactive)

row,Compound,growth
1,COc1cc(-c2cc(/C=C/C(C)=O)[nH]n2)cc(OC)c1OC,84.6% (inactive)
2,CCN(CC)CC(O)Cc1ccc(OC)cc1 (stereo not given),111% (inactive)
3,COc1ccccc1NC1=C(N2CCCCC2)C(=O)c2ccccc2C1=O,81.4% (inactive)
4,CCc1ccc(-c2nnc(COc3ccc(-c4nc5cc(Cl)c(Cl)cc5[nH]4)cc3OC)o2)cc1,78.8% (inactive)
5,CCN(CC)CCn1c(=N)n(CC(O)c2ccc(Cl)c(Cl)c2)c2ccccc21 (stereo not given),-30.5% (active)
6,COc1cc2c3c(cccc3c1)C(=O)N(CCN1CCCC1)C2=O,-34% (active)
7,CCOC(=O)c1cc2c(n1Cc1cccc(OC)c1)-c1oncc1CC2,30.8% (inactive)
8,NC1CCC(Nc2nc(NCc3ccc(-c4cccs4)nc3)c3ncn(C4CCCC4)c3n2)CC1 (stereo not given),-42.4% (active)
9,COc1ccc(-c2ccccc2)cc1C(=O)c1ccc(-c2ccccc2)cc1,62.2% (inactive)
10,C[C@]12CC[C@H]3[C@@H](CC=C4C[C@@H](O)CC[C@@]43C)[C@@H]1CC[C@@H]2C(=O)C/C=N/O,88.6% (inactive)
11,c1ccc(CC(NCCNC(Cc2ccccc2)c2ccccc2)c2ccccc2)cc1 (stereo not given),16% (inactive)
12,Cc1ccc2c(c1)-c1cc(C)nn1-c1ccc(C#N)cc1O2,52.4% (inactive)
13,COc1ccc(Nc2ccnc(N3CCN(c4ccnc5cc(Cl)ccc45)CC3)n2)cc1,-4.07% (active)
14,COC(=O)c1c(C)nc(Nc2nc3ccccc3s2)nc1-c1ccc(Cl)cc1Cl,96.1% (inactive)
15,O=C(OCc1ncc(-c2ccc(C(F)(F)F)cc2)c(NC2CCCCCC2)n1)c1c(F)c(F)c(F)c(F)c1F,36.6% (inactive)
16,Cc1cc(C)c(/C=C2\C(=O)Nc3ccc(NC(=O)CCCCCCC(=O)NO)cc32)[nH]1,-12.3% (active)
17,COc1ccc(COC(=O)CC(C)C)cc1,99.3% (inactive)
18,CCCCCCCCCCCCCC[n+]1ccc(C)cc1,-71.5% (active)
19,Fc1ccc(-c2cc(C(Cl)Cl)no2)cc1,92.8% (inactive)
20,COc1ccc(Cn2cc3c(c2-c2cc(OC)c(OC)c(OC)c2)CCc2cnoc2-3)cc1N,50.5% (inactive)
